Measurements: PubChem BioAssay (NCI)
About 83,000 compounds went through this panel and 20% of them were active in at least one assay; those are over-represented in the sample as a whole.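 Plates (96-well) were seeded with cells, treated with compound at one concentration, and incubated for 48 hours before percent growth was determined.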 A number with no mark means an inactive call. Active and inactive are the calls of the source. How the source made its calls: active means growth percent below 10; inactive means the rest.

test system: SK-OV-3 ovarian; experiment: NCI-60 one-dose screen, 48 h (100 = growth as untreated, 0 = no growth, -100 = all killed); conditions: 10 µM unless noted

Which growth does the source give for `O=C1Nc2ccccc2/C1=C\c1cccc(/C=C2/C(=O)Nc3ccccc32)n1` here?
The growth was -88.6% (active).

Which growth does the source give for `COc1ccc(/C=N/NC(=O)c2cccc3cc[nH]c23)cc1O` here?
The growth was 26.1%.

How did the growth turn out when `CCN1C(=O)N(CC)C2C1NN=c1s/c(=C3\C(=O)Nc4ccccc43)c(=O)n12` (configuration not stated) was run?
The growth was 18.4%.

Which growth does the source give for `CC(C)(O)C1CCCN1C(=O)c1ccccc1I` (configuration not stated) here?
Its growth is 89.8%.

With `O=C1NC(=S)NC(=O)C1=Cc1cccc(C=C2C(=O)NC(=S)NC2=O)c1` as the molecule, how does the growth read?
Its growth is 110%.

How did the growth turn out when `Cn1c2c(Cl)c(Cl)ccc2c2cc(N)[nH]c(=O)c21` was run?
The growth was 92.2%.

How did the growth turn out when `COc1ccc(-c2cnnc3c(-c4cccc(C(F)(F)F)c4)cnn23)cc1` was run?
The growth was 15.1%.

`O=C1Nc2c(ccc(Cl)c2Cl)/C1=C/c1ccc([N+](=O)[O-])cc1` was tested. Which growth did it give?
The growth was 93.8%.

How did the growth turn out when `COc1ccc(-c2nc(SCC(C)C)nc(N/N=C(/C)c3ccc(OC)c(OC)c3)c2C#N)cc1` was run?
Its growth is 93.3%.

With `NS(=O)(=O)c1cccc(NC(=O)C(=O)C2C(=O)Nc3ccccc32)c1` (configuration not stated) as the molecule, how does the growth read?
The growth was 106%.

With `O=S(=O)(c1cccc(NC2=Nc3cccc4cccc2c34)c1)N1CCCC1` as the molecule, how does the growth read?
The growth was 84.1%.

With `CCOC(=O)c1c(SC)nn(-c2cc(=O)[nH]c3ccc(Br)cc23)c1N` as the molecule, how does the growth read?
The growth was 98.5%.

`CC(=O)c1c[nH]c2ccc(-c3ccnc(Nc4ccc(NC(=O)C5CCCC5)c(CN5CCOCC5)c4)n3)cc12` was tested. Which growth did it give?
The growth was 10.6%.

For `COc1ccc(/C=C(/c2ccccc2)[N+](=O)[O-])cc1`, which growth is on record?
Its growth is 9.1% (active).

With `O=C1Nc2c(ccc(Cl)c2Cl)/C1=C/c1ccccn1` as the molecule, how does the growth read?
The growth was 94%.

Which growth does the source give for `CCN(CCNc1cc(OC)cc2cccnc12)CCc1ccccc1` here?
The growth was 74.6%.

With `COc1cc2nc(-c3ccc(C#N)cc3)[nH]c(=O)c2cc1OC` as the molecule, how does the growth read?
The growth was 112%.

How did the growth turn out when `CCCOc1nc(SCCC)nc2c1cnn2-c1ccccc1` was run?
The growth was 106%.

How did the growth turn out when `O=S(=O)(c1ccccc1)N1CCCc2ccccc21` was run?
The growth was 105%.

For `O=C(Nc1ccc(Cl)cc1)Nc1ccc(Cl)c(Cl)c1`, which growth is on record?
Its growth is 20.2%.

With `COc1cc(NCC(O)CN(CC(C)C)C2CCCC2)c2ncccc2c1` (configuration not stated) as the molecule, how does the growth read?
The growth was 93.3%.

Which growth does the source give for `COc1ccc(Nn2c(SCC(=O)Nc3nc(-c4ccc(Cl)cc4)cs3)nc(C)c2C)cc1` here?
Its growth is 77.8%.

With `COc1cccc2c1C(=O)c1c(O)c3c(c(O)c1C2=O)C[C@@](O)(C(=O)CO)C[C@@H]3O[C@H]1C[C@H](N)[C@@H](O)[C@H](C)O1` as the molecule, how does the growth read?
Its growth is 7.22% (active).

`Clc1ccc(N2N=C(c3cccc(Nc4ccncc4)c3)CC2c2ccc3c(c2)OCO3)cc1` (configuration not stated) was tested. Which growth did it give?
The growth was 54.8%.

`O=C(N/N=C/c1ccncc1)c1ccccc1Nc1cccc(C(F)(F)F)c1` was tested. Which growth did it give?
Its growth is 86.4%.

Which growth does the source give for `COc1ccc(Cc2nc3cc(OC)c(OC)cc3c(=O)[nH]2)cc1` here?
Its growth is 148%.

For `COc1ccc(-c2c[nH]c(C(=O)O)c2-c2cc(OC)c3c(c2OC)OCO3)cc1`, which growth is on record?
Its growth is 119%.

`Clc1ccc(N2N=C(c3cccc(Nc4ccncc4)c3)CC2c2ccccc2)cc1` (configuration not stated) was tested. Which growth did it give?
The growth was 87.6%.

With `COc1ccc(Cn2nc(-c3cc(OC)c(OC)c(OC)c3)c3c2CCc2cnoc2-3)cc1OC` as the molecule, how does the growth read?
The growth was 47%.

With `COc1cc2nnn3c4ncccc4c(N=O)c3c2cc1OC` as the molecule, how does the growth read?
The growth was 104%.

For `Clc1nc(Cl)c2ncn(CC3(Cn4cnc5c(Cl)nc(Cl)nc54)COC3)c2n1`, which growth is on record?
The growth was -99.8% (active).

For `COc1ccc(-c2nn(Cc3ccccc3)c3c2-c2oncc2CC3)cc1OC`, which growth is on record?
The growth was 137%.

With `COc1cc(/C=C/C(=O)c2c(C)oc3nc[nH]c(=O)c23)ccc1O` as the molecule, how does the growth read?
The growth was 103%.

Which growth does the source give for `CCc1nc(C)cn1C(=O)OCc1nc2nc(Cl)nc(N3CCOCC3)c2[nH]1` here?
Its growth is 70%.

Which growth does the source give for `O=C(Nc1ccccc1)Oc1ccccc1-c1ccccc1` here?
Its growth is 80.1%.

Which growth does the source give for `COc1ccc(C(O)c2cc3c(N)c(C(=O)Nc4ccccc4)sc3nc2C)cc1` (configuration not stated) here?
Its growth is -9.84% (active).

How did the growth turn out when `CCC(C)N(CCNc1cc(OC)cc2cccnc12)CCC(C)C` (configuration not stated) was run?
Its growth is 68.3%.
